cardiac RTF act = cardiac RTF calcium sensitization; P19429+P45379; IANBD-labeled TnC RTF fluorescence at EC20 calcium; 0% EC20 calcium, 100% full calcium; activation, % at 7.2 µM; 340,000 tested, 0.24% active;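 active means activation above the mean over all tested compounds plus 3 SD, cut at about 30% in these data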;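 further: rise in fluorescence read as greater calcium sensitivity of cardiac thin filaments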
IDE cell inh = cellular human IDE inhibition; HEK cells, FAbetaB cleavage, fluorescence polarization; inhibition, % at 5.59 µM; 320,000 tested, 0.41% active;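 active means percent inhibition above the average of all tested compounds plus 3 SD, set per screening campaign, cut at about 16% in these data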;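 further: IDE supplied by intact live HEK cells; FP after avidin binding of uncleaved biotin substrate so inhibition keeps polarization high; 0% = DMSO wells and 100% = 60 µM reference IDE inhibitor Ii1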
IDE cell activ = activators of human insulin-degrading enzyme in cells; activation, % at 5.96 µM; HEK cells, FAbeta-B cleavage, fluorescence polarization; 0% vehicle, 100% cell-free pure enzyme wells; 340,000 tested, 0.073% active; P14735;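 active means activation above the mean of all tested compounds plus 3 SD, set per screening campaign, cut at about 17% in these data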
CRFBP-R2 block = blocks CRF-induced signaling of the CRF-BP/CRF-R2 complex. HEK293 CRF-R2/CRF-BP, CRF-induced calcium fluorescence. inhibition, % at 11.8 µM. 350,000 tested, 0.59% active. AID 588475;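 active means inhibition of the ligand-induced calcium signal above about 50% at the single tested concentration, limit read from the data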
CRFBP-R2 agonist = agonists of human CRF-binding protein/CRF-R2 receptor complex | HEK293 CRF-R2/CRF-BP, calcium dye fluorescence (FLIPR); percent of saturating CRF peptide response | AID 588473 | 350,000 tested, 0.46% active | activation, % at 13.2 µM;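 active means activation of at least 50%, plus an integration ratio under a set limit after plate pattern correction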;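 further: plate controls were neutral control wells without compound for no effect and CRF at EC100 for full effect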
RTF Ca sens inh = cardiac RTF calcium desensitization; P19429+P45379; IANBD-labeled cardiac RTF, Ca2+ fluorescence; inhibition, % at 7.15 µM; 340,000 tested, 0.12% active;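 active means inhibition above the mean inhibition of all tested compounds plus 3 SD, cut at about 17% in these data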;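 further: assay run at fixed EC70 calcium of 1.6 mM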
* = called active by the depositor; nt = not tested or not shown. Only some compounds are listed: those with a hit (about 1.5% of all), similar ones and a draw of the others.

SMILES	cardiac RTF act	IDE cell inh	IDE cell activ	CRFBP-R2 block	CRFBP-R2 agonist	RTF Ca sens inh
O=C1c2ccccc2-c2cccc(NS(=O)(=O)c3ccc(C(F)(F)F)cc3)c21	2	8	-21	-63	97*	-12
CC(=O)Nc1ccc(NC(=O)CC(NC(=O)c2ccccc2)c2ccccc2)cc1 (stereo unspecified)	-8	5	4	-1	-1	-4
CC(=O)C1(O)CCC2C3CC(C)C4=CC(=O)C=CC4(C)C3(F)C(O)CC21C (stereo unspecified)	-5	nt	-4	79*	5	1
O=C(NCc1ccc2c(c1)OCO2)c1ccc2c(c1)OCO2	1	6	11	0	-2	-6
CC(C)=CCC/C(C)=C/Cc1c(O)ccc(C(=O)/C=C/c2ccc(O)cc2)c1O	19	0	0	-15	2	-8
O=C(CCc1ccccc1)NNC(=S)NCCc1ccccc1	-1	-1	4	-25	2	5
CC(=NCCCn1ccnc1)c1c(C)[nH]n(-c2ccc([N+](=O)[O-])cc2)c1=O	-8	0	0	14	5	1
CCn1cc(C2=NOC(C(=O)Nc3ccccc3C(=O)OC)C2)c(C)n1 (stereo unspecified)	2	-2	7	52*	-5	-4
COc1ccc(C)cc1S(=O)(=O)N1CCN(S(=O)(=O)c2cc(C)ccc2OC)CC1	4	3	4	54*	-6	0
O=[N+]([O-])c1c(Nc2ccc(O)cc2)cc(Cl)c2nonc12	-8	0	-4	67*	-2	1
COc1ccc(CNc2cc([N+](=O)[O-])ccc2OC)cc1	1	-4	0	89*	-2	7
COc1ccccc1NC(=O)C(C)Sc1nnc2ccccn12 (stereo unspecified)	1	3	3	6	0	-5
COc1ccc(C(C(=O)NC2CCCCC2)N(C(=O)c2sc(C)nc2C)c2ccccc2)cc1 (stereo unspecified)	7	0	4	-4	1	2
COc1cccc(N(C(=O)C2CSC(=O)C2)C(C(=O)NC(C)(C)C)c2ccncc2)c1 (stereo unspecified)	2	0	9	9	-1	-8
COc1ccc(/C=C2\Oc3cc(OCC(=O)N4CCC(C(=O)O)CC4)ccc3C2=O)c(OC)c1	28	-15	29*	3	2	-37
CCN(CC)c1ccc(C=Nc2ccc(N(C)C)cc2)c(O)c1	1	-4	4	-61	51*	13
Cc1nn(CC(C)C)c(Cl)c1C(=O)NCC1CCCO1 (stereo unspecified)	nt	nt	nt	-13	0	nt
O=C(CSc1ccccc1)N1CCN(c2ccc(F)cc2)CC1	-1	4	5	22	-3	0
c1ccc(CNc2c3c(nc4ncnn24)CCC3)cc1	0	6	5	-10	4	7
O=C(c1ccccc1)c1nn(-c2ccc(Cl)cc2)cc1C(=O)c1cc2ccccc2oc1=O	-1	1	4	101*	9	-4
Cc1cc(C)c(C)c(S(=O)(=O)NCc2ccncc2)c1C	-5	-11	5	-9	1	-1
Cc1c(-n2c(SCC(N)=O)nc3ccccc3c2=O)c(=O)n(-c2ccccc2)n1C	2	4	-1	8	-2	-7
Cc1[nH]n(C(N)=S)c(=O)c1N=Nc1cc(-c2ccc(Br)cc2)[nH]n1	nt	-1	nt	80*	1	nt
O=C(c1ccc(F)cc1)C1CCN(Cc2ccccc2F)CC1	nt	nt	nt	58*	-1	nt
CC(C)C[C@H]1CN=C(Nc2ccccc2)N1CCc1cccc(F)c1	-2	0	9	-22	125*	-2
SMILES	cardiac RTF act	IDE cell inh	IDE cell activ	CRFBP-R2 block	CRFBP-R2 agonist	RTF Ca sens inh
CC[C@@H](C)[C@H](CNC)NC[C@@H](Cc1cccc2ccccc12)NCCc1cccc(C(F)(F)F)c1	0	5	29*	-38	26	9
Cc1cc(C)c(OCC(=O)Nc2ccccc2N2CCOCC2)c(C)c1	1	-3	8	-72	53*	-4
CC(=O)N[C@H]1C[C@@H]1c1ccccc1	-5	-5	5	61*	-2	-11
O=C(CNC(=O)c1ccc(Br)o1)NNC(=O)COc1ccccc1Cl	5	-3	6	1	1	-5
Cc1cccc(Nc2cc(=O)n(C)c(=O)[nH]2)c1	-4	-3	3	10	0	-8
CCOc1ccccc1Nc1ccnc2cc(Cl)ccc12	-4	5	-6	59*	-16	-5
COc1ccc(CCn2c(C(C)C)nc3c(c(=O)c4ccccc4n3C)c2=O)cc1	2	1	-5	50	115*	-12
O=C(O)c1cc(-c2ccc(/C=c3\sc4nc5ccc(Br)cc5n4c3=O)o2)ccc1Cl	nt	1	nt	nt	nt	nt
CCN(CC)c1ccc(C=Nc2ccccc2)c(O)c1	0	-3	-4	-1	3	-8
COc1cc(CN(C2CCCCC2C)S(=O)(=O)c2ccc(S(=O)(=O)NC3CC3)cc2)cc(OC)c1OC (stereo unspecified)	2	2	7	-1	0	7
COc1cc(/C=C(\C#N)c2ccccn2)ccc1OCc1ccccc1Cl	-6	-3	-3	-6	0	-1
COC(=O)CNc1nc(Cl)nc(Nc2ccc(C)cc2)n1	0	-3	5	-1	-5	4
COCCn1c(=NC(C)=O)sc2cc([N+](=O)[O-])ccc21	0	4	4	13	-2	0
Cc1noc(NS(=O)(=O)c2ccc(N/C=C\C(=O)c3cccc4ccccc34)cc2)c1C	-4	8	4	56*	-4	6
O=C(N/N=C/c1cc(Br)cc(Br)c1O)c1cccc(N2CCCC2=O)c1	4	0	5	-3	7	-4
Cc1occc1C(=O)NNC(=S)NC(=O)COc1ccc(Cl)cc1Cl	3	2	-6	-251	230*	1
COC(=O)c1sc(NC(=O)c2ccc([N+](=O)[O-])o2)c(C#N)c1C	-3	-2	7	74*	41	3
CCOC(=O)c1c(NC(=O)C(C)Sc2cccc[n+]2[O-])sc2c1CCN(Cc1ccccc1)C2 (stereo unspecified)	15	1	-2	7	51*	-10
CC(CCC(C)C(C)(C)C)[C@@H]1CC[C@H]2C3C[C@H](OS(O)(=S)=S)[C@H]4C[C@H](OS(O)(=S)=S)[C@@H](OS(O)(=S)=S)C[C@]4(C)[C@H]3CC[C@]12C (stereo partly specified) (tested in a mixture with another compound)	-23	-11	11	30	55*	56*
CCOC(=O)c1sc(NC(=O)CSc2n[nH]c(-c3ccncc3)n2)c(C#N)c1C	0	14	-4	70*	-5	-8
CC(=O)N1CCc2c(sc(NC(=O)c3ccc([N+](=O)[O-])o3)c2C#N)C1	-8	nt	3	11	-3	-1
CCCCN(C)C(=O)Cn1ncc2c3ccccc3n(CCC)c2c1=O	-5	nt	6	-16	2	2

Screens (PubChem)
